Values quoted from earlier work as cited in PubChem BioAssay AID977611.
Among all 3,900 compounds or so, about 3,900 (100%) were called active. Cut-off not given; nearly all actives show Kd up to about 4200 µM. So high a share suggests a set chosen from earlier hits. The list shows a part of the results. Where a SMILES comes first, the peptide text is derived from it. Square brackets hold non-standard residues; d marks the D form. Peptide text beside a SMILES is read from it. [ ]: non-standard residue; d: D form. The star is where a group is joined. Lys(Me3) = C[N+](C)(C)CCCC[C@H](N)C(=O)O; Orn(CH(NH2)2) = NC(N)NCCC[C@H](N)C(=O)O; X1 = C[C@H](Cc1ccc(O)cc1)N*

Test: PubChem AID 977611
Settings: PDB protein-ligand complexes, literature Kd

CC[C@H](C)[C@H](N)C(=O)N[C@@H](CCC(N)=O)C(=O)N1CCC[C@H]1C(=O)N1CCC[C@H]1C(=O)N1CCC[C@H]1C(=O)N[C@H](C(=O)N[C@@H](CC(N)=O)C(=O)N[C@@H](CCCNC(N)N)C(=O)N[C@@H](CC(N)=O)C(=O)N[C@@H](CC(C)C)C(=O)N[C@@H](CCCCN)C(=O)N1CCC[C@H]1C(=O)N[C@@H](CC(=O)O)C(=O)N[C@H](C=O)CCCNC(N)N)C(C)C (H-IQPPPVN[Orn(CH(NH2)2)]NLKPD[Orn(CH(NH2)2)]-aldehyde)
Kd (protein: GROWTH FACTOR RECEPTOR-BOUND PROTEIN 2 SH3 DOMAIN, PDB entry 2vwf): 8700 nM (active)

CN1C=CN(CCCN2c3ccccc3Sc3ccc(C(F)(F)F)cc32)C=C1
Kd (protein: human calmodulin (CaM), PDB entry 1ctr): 1000 nM (active)

COC(=O)c1cc(N)cc(-c2c(C)noc2C)c1
Kd (protein: ATPase family AAA domain-containing protein 2 ATAD2A bromodomain, PDB entry 4tte): 202000 nM (active)

Cn1cc(O[C@@H]2O[C@H](CO)[C@H](O)[C@H](O)[C@H]2O)c2ccccc21
Kd (protein: PA-I galactophilic lectin, PDB entry 4ljh): 19400 nM (active)

CC[C@H](C)[C@H](NC(=O)[C@H](Cc1cnc[nH]1)NC(=O)[C@@H](NC(=O)[C@H](CCCNC(N)N)NC(=O)[C@H](CCCCN)NC(=O)[C@@H](N)CCCNC(N)N)[C@@H](C)CC)C(=O)NCC(=O)N1CCC[C@H]1C(=O)NCC(=O)N[C@@H](CCCNC(N)N)C(=O)N[C@@H](C)C(=O)N[C@@H](Cc1ccccc1)C(=O)N[C@@H](Cc1ccc(O)cc1)C(=O)N[C@@H](C)C(=O)N[C@H](C=O)[C@@H](C)O
Kd (protein: anti-HIV-1 Fab 537-10D, PDB entry 3ghe): 1300 nM (active)

CC(=O)NCCCC[C@H](NC(=O)[C@@H](NC(=O)CNC(=O)CNC(=O)[C@@H](NC(=O)[C@@H](N)CO)[C@@H](C)O)C(C)C)C(=O)N[C@@H](CCCCN)C(=O)N1CCC[C@H]1C(=O)N[C@@H](Cc1cnc[nH]1)C(=O)N[C@@H](CCCNC(N)N)C(=O)N[C@@H](Cc1ccc(O)cc1)C(=O)N[C@@H](CCCCN)C(=O)N[C@@H](CS)C(=O)O
Kd (protein: Histone acetyltransferase PCAF, PDB entry 2rnx): 402000 nM (active)

CC(C)[C@H](NC(=O)CNC(=O)CNC(=O)[C@@H](NC(=O)[C@H](C)N)[C@@H](C)O)C(=O)N[C@@H](CCCC[N+](C)(C)C)C(=O)N[C@@H](CCCCN)C(=O)N1CCC[C@H]1C(=O)N[C@@H](Cc1cnc[nH]1)C(=O)N[C@@H](CCCNC(N)N)C(=O)N[C@H](C)Cc1ccc(O)cc1 (H-ATGGV[Lys(Me3)]KPH[Orn(CH(NH2)2)]-X1)
Kd (protein: PHD finger protein 1, PDB entry 2m0o): 4200 nM (active)

O[C@@H]1[C@H](O)[C@@H](O[P+](O)(O)O)[C@H](O[P+](O)(O)O)[C@@H](O)[C@@H]1O[P+](O)(O)O
Kd (protein: Ligand-Binding Domain of rat InsP3 Receptor, PDB entry 3t8s): 2.82 nM (active) | Kd (protein: Rabphilin-3A, PDB entry 4np9): 9400 nM (active)

Nc1ncnc2c1ncn2[C@@H]1O[C@@H]2CO[P+](O)(O)O[C@@H]3[C@H](O)[C@@H](CO[P+](O)(O)O[C@H]2[C@H]1O)O[C@H]3n1cnc2c1NC(N)NC2=O (some centres undefined)
Kd (protein: Stimulator of interferon genes protein, PDB entry 4ksy): 3.79 nM (active) | Kd (protein: Stimulator of interferon genes protein, PDB entry 4loh): 110 nM (active) | Kd (protein: Stimulator of interferon genes protein, PDB entry 4loj): 300 nM (active)

NC1NC(=O)c2ncn([C@@H]3O[C@@H]4CO[P+](O)(O)O[C@H]4[C@H]3O)c2N1 (some centres undefined)
Kd (protein: Diguanylate cyclase, PDB entry 4kg1): 274 nM (active)

Nc1ncnc2c1ncn2[C@@H]1O[C@@H]2CO[P+](O)(O)O[C@@H]3[C@H](O)[C@@H](CO[P+](O)(O)O[C@@H]1[C@@H]2O)O[C@H]3n1cnc2c1NC(N)NC2=O (some centres undefined)
Kd (protein: Stimulator of interferon genes protein, PDB entry 4loi): 170 nM (active)
